Test results as given in PubChem BioAssay (NCATS).
Inconclusive results are not listed. A call without a number means that no potency is given here. Calls of active or inactive are those of the source. The call rests on the fitted dose curve; in most records, active means well fitted cell-killing curve with a large enough effect; inconclusive means small, poorly fitted or top-dose-only effect, or effect the other way; inactive means flat fitted curve, though single readings scatter. Where a SMILES comes first, the peptide text is derived from it. The star is where a group is joined. Hexanoyl = CCCCCC(=O)*

Each compound was assayed on OV90 (assay: Primary qHTS to identify gynecologic anti-cancer compounds using libraries of approved drugs and bioactive compounds (AID 1345084; further: nearly all actives have a fitted effect of over 55% in size)). Conditions: Gynecologic cancer cell panel viability, ATPlite luminescence, 48 h; series mostly up to 57.5 µM.
In short: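 Cells, 1,000 per well, were allowed to settle for 16 h at 37 C before compound addition. Five concentrations were tested for 48 h, and viability was read by ATPlite luminescence after 15 min at room temperature.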

Compound	Potency	activity change, negative = cytotoxicity
COc1cc(O)c2c(c1)C1(OC2=O)C(C)=CC(=O)C1O (configuration not stated)	inactive	–
CC1CCC2(NC1)OC1C(O)C3C4CCC5CC(O[C@@H]6O[C@H](CO)[C@@H](O)[C@H](O)[C@H]6O[C@@H]6O[C@@H](C)[C@H](O)[C@@H](O)[C@H]6O)CCC5(C)C4CCC3(C)C1C2C (some centres not stated)	inactive	–
Cc1c(C)c(NCC(=O)N(C)C2CCN(Cc3ccc(C(N)=O)cc3)CC2)c(C)c(C)c1N	inactive	–
CC1(C(=O)O)CCCC2(C)C3CCC4CC3(CCC12)CC4(O)CO (configuration not stated)	inactive	–
CCCN(CCN1CCN(c2ccccc2OC)CC1)C1CCc2ncsc2C1 (configuration not stated)	inactive	–
CC/C=C\CC1C(CC(=O)O)CCC1OC1OC(CO)C(O)C(O)C1O (configuration not stated)	inactive	–
CCN1CCN(C(=O)N[C@@H](C(=O)N[C@@H]2C(=O)N3[C@@H]2SC(C)(C)[C@@H]3C(=O)O)c2ccccc2)C(=O)C1=O	inactive	–
H-DPPDPDRFYGMM-NH2	inactive	–
C/C=C(\C)C1C(C)=CC2CCC(OS(=O)(=O)O)C(C)C2C1/C=C/C=C/C(=O)O (configuration not stated)	inactive	–
CC(=O)NC(Cc1c[nH]c2ccccc(=O)c12)C(=O)O (configuration not stated)	inactive	–
O=C(Cn1c2ccccc2c2nc3n(c(=O)c21)CCS3)N1CCCC1	inactive	–
Nc1nc2c(nc(Sc3ccc(Cl)cc3)n2[C@@H]2O[C@@H]3COP(=O)(O)O[C@H]3[C@H]2O)c(=O)[nH]1	inactive	–
C/C=C/C=C/C=C/C(=O)O[C@@H]1C=C(CO)[C@](O)(CO)[C@@]2(C)CCCC(C)(C)[C@H]12	inactive	–
CCOc1ccc(-c2cc(NC(=O)c3c(F)cccc3F)c(C(=O)O)s2)cc1	inactive	–
Cc1ccccc1NC(=O)Nc1ccc(CN2C(=O)N([C@@H](CC(C)C)C(=O)N[C@@H](CC(=O)O)c3ccccc3)C(=O)C2(C)C)cc1	inactive	–
CC1=C[C@H](O)[C@H]2C(C)(C)CCC[C@]2(C)[C@@]1(O)CO	inactive	–

Compound	Potency	activity change, negative = cytotoxicity
CC(=O)OC1(C)CC(O)C2(O)C=COC(OC3OC(CO)C(O)C(O)C3O)C12 (configuration not stated)	inactive	–
CCC(C)C1NC(=O)C2C(C)CCN2C(=O)C(CC(O)CO)OC(=O)CCNC(=O)C(C)N(C)C(=O)C(C(C)C)N(C)C1=O (configuration not stated)	inactive	–
CCCCCC(=O)N1CCC[C@H]1C(=O)N[C@@H](Cc1ccc(O)cc1)C(=O)OC (Hexanoyl-Pro-Tyr-OMe)	inactive	–
COc1ccc(C(=O)NCc2cc(C(C)C)no2)cc1OC1CCN(C)CC1	inactive	–
Cc1nc2ccccc2c(-c2ccc3c4c(ccnc24)CCO3)c1[C@H](OC(C)(C)C)C(=O)O	inactive	–
O=C(O)Cn1nnc(-c2ccc(CN(CCCCOc3ccc(CN4CCCC4)cc3)CCc3ccccc3)cc2)n1	inactive	–
COc1cc(Nc2ccc([N+](=O)[O-])cc2C(=O)O)cc2ccccc12	inactive	–
Nc1c(-c2ccccc2)nc(Cl)c2c(O)n[nH]c(=O)c12	inactive	–
O=C(O)c1cccc(CN2C(=O)/C(=C(\c3ccccc3)c3ccc(Cl)cc3)c3ccccc32)c1	inactive	–
Cc1cc(O[C@@H]2O[C@H](COC(=O)CC(=O)O)[C@@H](O)[C@H](O)[C@H]2O)c(C(C)C)cc1O	inactive	–
CC1(C)C[C@H]2C=C(C=O)[C@]3(C(=O)O)C[C@]3(C)[C@H]2C1	inactive	–
COc1c(-c2ccc(O)cc2)cc(OC)c2c1oc1cc(O)c(OC3OC(CO)C(O)C3O)cc12 (configuration not stated)	inactive	–
CC1OC(O[C@@H]2[C@H](O)[C@@H](OC3OC(CO)C(O)C(O)C3O)[C@H](OC(=O)[C@]34CCC(C)(C)C[C@H]3C3=CCC5[C@@]6(C)CC[C@H](O[C@@H]7O[C@H](C(=O)O)[C@@H](O)[C@H](O[C@@H]8OC[C@@H](O)[C@H](O)[C@H]8O)[C@H]7O[C@@H]7O[C@H](CO)[C@H](O)[C@H](O)[C@H]7O)[C@@](C)(C=O)C6CC[C@@]5(C)[C@]3(C)C[C@H]4O)O[C@@H]2C)C(O)C(O)C1OC1OCC(O)C(O)C1O (some centres not stated)	–	-6.72% [at 6.55 µM] (inactive)
O=c1[nH]ccc2nc(-c3ccc(CN4CCC(c5nc(-c6ccccn6)n[nH]5)CC4)cc3)c(-c3ccccc3)cc12	inactive	–
O=C1C[C@@]2(C(=O)N1)C(=O)N(Cc1ccc(Br)cc1F)C(=O)c1cccn12	inactive	–
C/C=C(\C)C(=O)OC[C@H]1O[C@H](O[C@H]2O[C@H](CO)[C@@H](O)[C@H](O)[C@H]2O[C@@H]2O[C@H](CO)[C@@H](O)[C@H](O)[C@H]2O)[C@H](O[C@@H]2O[C@H](CO)[C@@H](O)[C@H](O)[C@H]2O)[C@@H](O)[C@@H]1O	inactive	–
